Assay outcomes: PubChem, National Center for Advancing Translational Sciences (NCATS)
DT40 TDP1 no CPT = qHTS for Inhibitors of human tyrosyl-DNA phosphodiesterase 1 (TDP1): qHTS in cells in absence of CPT; DT40 Tdp1-/- hTDP1 cells, no CPT, ATP luminescence, 48 h; Potency, µM (titrated, usually from 46.2 µM), for inactives: at the highest dose activity change, negative = growth inhibition, most hits filed as inhibitors; 15% of 420,000 active; AID 686978, 2013; further: potency means the concentration at half of the fitted maximal effect; on the % scale 0 is the no-effect control and ±100 the full control effect; nearly all actives have a fitted effect of over 55% in size
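Seeded 400 DT40-hTDP1 cells/well (vehicle DMSO, no 20 nM CPT); pinned compounds; ≥48 hr at 37 °C; CellTiter-Glo luminescence as viability measure.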
TDP1 block = qHTS Assay for Inhibitors of Tyrosyl-DNA Phosphodiesterase (TDP1). Tyrosyl-DNA phosphodiesterase 1 (Homo sapiens), Q9NUW8. recombinant TDP1, AlphaScreen DNA substrate cleavage. Potency, µM (highest dose often 130 µM), for inactives: top-dose activity change, negative = inhibition, actives largely listed as inhibitors. 0.28% of 350,000 active. AID 485290, 2010; further: potency means the concentration at half of the fitted maximal effect; on the % scale 0 is the no-effect control and ±100 the full control effect; nearly all actives have a fitted effect of over 40% in size
Target sequence (Q9NUW8 whole entry, looked up): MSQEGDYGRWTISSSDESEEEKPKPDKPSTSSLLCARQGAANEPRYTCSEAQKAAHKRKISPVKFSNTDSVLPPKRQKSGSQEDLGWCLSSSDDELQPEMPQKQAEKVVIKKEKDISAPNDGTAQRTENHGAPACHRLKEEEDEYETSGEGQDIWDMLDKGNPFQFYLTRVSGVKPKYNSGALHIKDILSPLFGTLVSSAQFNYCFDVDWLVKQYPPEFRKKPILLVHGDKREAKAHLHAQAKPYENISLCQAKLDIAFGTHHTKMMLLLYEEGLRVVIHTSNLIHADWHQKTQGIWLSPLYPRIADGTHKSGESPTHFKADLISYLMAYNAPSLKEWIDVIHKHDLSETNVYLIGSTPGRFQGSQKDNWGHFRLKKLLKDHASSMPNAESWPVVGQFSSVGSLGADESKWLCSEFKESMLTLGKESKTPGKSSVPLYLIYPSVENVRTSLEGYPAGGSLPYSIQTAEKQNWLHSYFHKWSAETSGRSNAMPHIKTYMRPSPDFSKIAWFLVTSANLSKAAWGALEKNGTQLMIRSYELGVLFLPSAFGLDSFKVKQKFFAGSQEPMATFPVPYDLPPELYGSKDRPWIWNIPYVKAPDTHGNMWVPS
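Compounds were preincubated with Tdp1 (1 nM final) for 15 min at room temperature before substrate (15 nM final) started a 5 min reaction; beads (10 ug/ml final) were then added for 10 min before AlphaScreen detection.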
DT40 TDP1 CPT = qHTS for Inhibitors of human tyrosyl-DNA phosphodiesterase 1 (TDP1): qHTS in cells in presence of CPT; Potency, µM (doses to about 46.2 µM), for inactives: at the top dose activity change, negative = growth inhibition, actives largely listed as inhibitors; chicken DT40 Tdp1-/-;hTDP1 cells + 20 nM CPT, ATP luminescence, 48 h; 12% of 420,000 active; further: potency means the concentration at half of the fitted maximal effect; on the % scale 0 is the no-effect control and ±100 the full control effect; nearly all actives have a fitted effect of over 55% in size
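Cell growth measured by CellTiter-Glo luminescence after a minimum 48 h, 37 C compound exposure with 20 nM CPT in Tdp1-knockout DT40 cells stably expressing hTDP1, seeded 400/well; qHTS titration format.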
TGFb inhibitor = qHTS for Inhibitors of TGF-b. 1.2% of 410,000 active. AID 588855, 2011. HepG2 CAGA-GFP TGF-b/SMAD3 reporter, GFP fluorescence, 18 h; TGF-beta stimulated, 500 pg/mL final. Potency, µM (series often up to 46.1 µM), for inactives: at the highest dose activity, negative = inhibition, usual class: inhibitors; further: potency means the concentration at half of the fitted maximal effect; on the % scale 0 is the no-effect control and ±100 the full control effect; nearly all actives have a fitted effect of over 65% in size
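Cell-based qHTS in HEPG2 carrying a CAGA-GFP Smad reporter; compounds added before 500 pg/mL final TGF-beta, 18 h incubation at 37 degrees C, GFP fluorescence quantified per cell by imaging cytometry.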
HepG2 viability = qHTS for Inhibitors of TGF-b: Cytotox Counterscreen | HepG2 CAGA-GFP viability, ATP luminescence, 18 h | Potency, µM (titrated, usually from 46.1 µM), inactives show at the top dose activity change, negative = cytotoxicity, actives largely listed as cytotoxic | 0.76% of 410,000 active | AID 588856, 2011; further: potency means the concentration at half of the fitted maximal effect
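HepG2 CAGA-GFP cells (1000/well, DMEM with 1% FBS) received compound, then TGF-beta at 500 pg/mL final, and were incubated 18 hours at 37 degrees C. Viability was read by CellTiter-Glo luminescence. Media-only wells were set as complete cell-killing and DMSO as no toxicity.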
IL-1B inflam inh = qHTS for Inhibitors of Inflammasome Signaling: IL-1-beta AlphaLISA Primary Screen; AID 743279, 2014; THP-1 LPS/ATP IL-1B secretion, AlphaLISA, 16 h; active compounds read low; 4.7% of 360,000 active; activity change, % at 57.5 µM; in the data active means activity change below about -50%; inconclusive means mostly about -30% to -49%; further: on the % scale 0 is the no-effect control and ±100 the full control effect
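Secreted IL-1B measured by AlphaLISA bead assay after 16 h compound exposure of THP-1 cells; compounds (final up to 57.5 uM) added 1 h before LPS (250 ng/mL) and ATP (1.25 mM) stimulation; lower signal means less secretion.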
Starred values were filed as active, the others as inactive; i = inactive; ? = inconclusive; . = no result shown; [ ] = another dose, or the depositor's remark. Hits are enriched below; roughly 18% of the tested compounds scored in any of these assays. Unless noted, the call rests on the fitted dose curve; in most records, active means well fitted curve in the direction sought with a large enough effect; inconclusive means small, poorly fitted or top-dose-only effect, or another doubt; inactive means no such curve, though single readings can be large; an effect the other way counts as inactive or inconclusive.

SMILES	DT40 TDP1 no CPT	TDP1 block	DT40 TDP1 CPT	TGFb inhibitor	HepG2 viability	IL-1B inflam inh
O=C(Nc1ccccc1)NC1(C(=O)NCc2cccs2)CCCCC1	4%	-3%	-29%	0%	0%	3
O=C(NCCC1=CCCCC1)c1c(O)nc2ccccn2c1=O	15µM*	6%	12µM*	21%	-3%	57
CCC(=O)N1CCc2cc(S(=O)(=O)NC(C(=O)NCc3ccc(C)cc3)C(C)C)ccc21 (stereo not given)	-23%	0%	5%	4%	-19%	0
COc1ccc2[nH]c3c(c2c1)CCNC3c1ccc([N+](=O)[O-])o1 (stereo not given)	6.5µM*	.	9.2µM*	17%	-4%	-15
CCc1nc(SCC(=O)Nc2ccc3c(c2)OCCO3)c2oc3ccccc3c2n1	26µM*	3%	?	2%	1%	4
CCc1nc(N2CCN(CC(=O)NCC3CCCO3)CC2)c(C#N)c2c1COC(C)(C)C2 (stereo not given)	?	1%	?	-11%	-17%	-8
O=C(NNc1ccccc1[N+](=O)[O-])Nc1ccc(F)cc1	-52%	2%	?	5%	-2%	-3
Cc1ccc(N(C(=O)c2csnn2)C(C(=O)NC2CCCCC2)c2ccco2)cc1 (stereo not given)	?	1%	?	0%	-5%	21
CC(Cl)=CCn1c(NCCc2ccccc2)nc2c1c(=O)n(C)c(=O)n2C	1.5µM*	.	1.5µM*	-17%	-29%	25
O=C(Nc1cccc(-n2cnnn2)c1)C1CCCN(Cc2cccc(C(F)(F)F)c2)C1 (stereo not given)	18µM*	0%	13µM*	-24%	23%	i
O=C(O)[C@H]1CCCC[C@H]1C(=O)Nc1ccc(Nc2ccccc2)cc1	?	11%[56.1 µM]	-13%	-12%	2%	-9
CC1CCCCC1NC(=O)C1CC(=O)N(Cc2ccccc2)C1 (stereo not given)	12µM*	1%	13µM*	-3%	3%	34
COC(=O)[C@@]1(Cc2ccccc2)[C@H]2c3cc(C(=O)N4CCCC4)n(Cc4cccc5ccccc45)c3C[C@H]2CN1C(=O)c1ccccc1	.	16%	.	.	.	.
COc1ccccc1CN1CCC2(CC1)CCN(C(=O)c1cccn1C)CC2	?	.	4%	.	.	.
CCOc1ccc(/C=C/C(=O)c2cccs2)cc1	?	-9%[56.1 µM]	27µM*	.	.	.
Cc1cc(C)cc(OCC(=O)NNC(=O)CCC(=O)NCc2ccccc2)c1	-10%	5%	-3%	-2%	-9%	11
COc1cc(-c2noc(C)c2/C=C/c2ccc(C(=O)O)cc2)cc(OC)c1OC	?	.	?	-1%	1%	6
Cc1onc(-c2c(F)cccc2Cl)c1C(=O)Nc1sc2c(c1C(N)=O)CCC2	11µM*	4%	11µM*	-19%	-12%	?
O=C(COC(=O)Cn1nnc(-c2ccccc2)n1)Nc1cc(F)ccc1F	5%	0%	1%	0%	1%	-6
C=CCn1c(SCC(=O)N2CCc3ccccc3C2)nc2sc(C)cc2c1=O	26µM*	1%	?	0%	6%	?
Oc1cc(-c2cccs2)cc2c1OCCN(Cc1cn[nH]c1-c1ccc(Cl)cc1)C2	?	.	18µM*	.	.	.
S=C(NCc1ccc2c(c1)OCO2)Nc1ccc(-c2nc3ccccc3[nH]2)cc1	18µM*	7%	21µM*	0%	-24%	?
C=Cc1ccc(CC2(C)C(=O)Nc3ccc(-c4cccnc4)cc32)cc1 (stereo not given)	4.6µM*	.	?	0%	-13%	60
O=C(c1ccc(-n2cncn2)c([N+](=O)[O-])c1)N1CCN(S(=O)(=O)c2ccccc2Br)CC1	?	0%	?	0%	28%	-13
CC(C)(C)OC(=O)NCCCC[C@H](NC(=O)c1nc[nH]c1C(=O)N1CCN(C(=O)OC(C)(C)C)CC1)C(=O)OC(C)(C)C	23µM*	8%	?	-4%	-20%	-8
SMILES	DT40 TDP1 no CPT	TDP1 block	DT40 TDP1 CPT	TGFb inhibitor	HepG2 viability	IL-1B inflam inh
O=C(O)c1ccc(Cn2nnc3sc4c(c3c2=O)CCCC4)cc1	0%	50µM*	4%	3%	1%	42
O=[N+]([O-])c1ccc(Oc2ccc(/C=N/O)cc2)nc1	-10%	9%	-17%	7%	1%	-17
Cc1ccc(CSc2ncnc3onc(C)c23)cc1	-16%	0%	14%	7%	11%	11
c1ccc2c(CCc3ccncc3)cccc2c1	-16%	.	-16%	12%	7%	-88*
CN(C)CCCN(C(=O)c1ccco1)c1nc2c(F)cccc2s1	?	4%	?	-8%	-25%	-15
O=c1c(-c2ccc(O)cc2)coc2cc(O[C@@H]3O[C@H](CO)[C@@H](O)[C@H](O)[C@H]3O)cc(O)c12	.	6%	.	.	.	.
COc1ccc(/C=C/C(=O)c2ccccc2)cc1COc1ccc(F)cc1	21µM*	-2%	?	1%	-18%	-52*
COc1ccc(-n2c(=O)c(-c3cccs3)nc3cnc(N(C)C)nc32)cc1	-4%	.	-20%	.	.	.
CCCN(C(=O)COC(=O)CCOc1ccc(C)cc1)c1c(N)n(Cc2ccccc2)c(=O)[nH]c1=O	?	.	?	0%	-23%	1
C[C@H]1CN([C@@H](C)CO)C(=O)CCCn2cc(nn2)CO[C@@H]1CN(C)S(=O)(=O)c1ccc(Cl)cc1	23%	.	-21%	0%	4%	-12
COc1cccc(NC(=O)c2ccc3nc(Cc4ccccc4)oc3c2)c1	16µM*	2%	16µM*	?	-3%	.
NC(=O)c1sc2nc3c(cc2c1N)CCC3	-24%	2%	-16%	-14%	-47%	-10
CCc1ccc(CNC(=O)c2cccc(-n3c(C)nc4cccnc43)c2)cc1	16µM*	6%	13µM*	-14%	-24%	.
CC(CNC(=O)c1cccnc1)NC(=O)c1cccnc1 (stereo not given)	-2%	3%	3%	.	.	.
Cc1[nH]c2c(F)cccc2c1CC(=O)NCCN1Cc2ccccc2OC(C)C1 (stereo not given)	-9%	.	-9%[9.04 µM]	.	.	.
Cc1cccc(-c2cc(C(=O)N/N=C/c3cccnc3)c3ccccc3n2)c1	?	.	?	0%	-38%	-20
Cc1ccc(-c2ccc(C(=O)Nc3ccccc3)o2)c2ccccc12	?	4%	?	?	-10%	-10
O=C(NC(=S)Nc1ccc(S(=O)(=O)Nc2ccccc2)cc1)C1CC1	-5%	-1%	7%	0%	-16%	1
Cc1ccc(Nc2c(-c3ccccn3)nc3cc(C)ccn23)cc1	2.9µM*	11%	4.6µM*	?	-38%	-100*
O=C(c1cccc(F)c1)N1CCC2(CCCN(c3ncccn3)C2)CC1	?	.	-9%	.	.	.
